Structures are written as SMILES. Where “and” joins values, the source holds several entries; their conditions need not be identical. Equal entries are not always repeated. Calls of active or inactive are those of the source. Unless noted, how the calls were made is not given here.

The results in this text go back to PubChem BioAssay.

A short description of assay [1]: compounds binding Alexa647 anti-His antibody – biochemical, small-molecule microarray, 635 nm fluorescence, artefact control for SMM control protein annotation, primary screen (AID 1128).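 Further: score merges feature fluorescence with signal-to-noise for each printed compound spot.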 To be noted: higher = more signal.
Assay [2] relates to Human papillomavirus type 1a E7 protein (residues 1-88). The assay can be described thus: HPV1a E7 small-molecule binders, primary screen, biochemical, small-molecule microarray, residues 1-88, 635 nm (AID 1129). To be noted: small-molecule microarray binding, fluorescence 635 nm; higher = more signal.
For assay [3], the target named is Focal adhesion kinase 1 (Homo sapiens) (UniProt Q05397). Briefly: PTK2 protein binding on printed compound slides – biochemical, small-molecule microarray, 635/667 nm fluorescence, BSA, DTT, primary screen (AID 1130).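 Further: composite of spot emission at 667 nm and signal to noise over triplicate slides.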 To be noted: 635 nm fluorescence, higher = more signal.
Chain of Focal adhesion kinase 1 (Homo sapiens) (Q05397 whole entry, looked up): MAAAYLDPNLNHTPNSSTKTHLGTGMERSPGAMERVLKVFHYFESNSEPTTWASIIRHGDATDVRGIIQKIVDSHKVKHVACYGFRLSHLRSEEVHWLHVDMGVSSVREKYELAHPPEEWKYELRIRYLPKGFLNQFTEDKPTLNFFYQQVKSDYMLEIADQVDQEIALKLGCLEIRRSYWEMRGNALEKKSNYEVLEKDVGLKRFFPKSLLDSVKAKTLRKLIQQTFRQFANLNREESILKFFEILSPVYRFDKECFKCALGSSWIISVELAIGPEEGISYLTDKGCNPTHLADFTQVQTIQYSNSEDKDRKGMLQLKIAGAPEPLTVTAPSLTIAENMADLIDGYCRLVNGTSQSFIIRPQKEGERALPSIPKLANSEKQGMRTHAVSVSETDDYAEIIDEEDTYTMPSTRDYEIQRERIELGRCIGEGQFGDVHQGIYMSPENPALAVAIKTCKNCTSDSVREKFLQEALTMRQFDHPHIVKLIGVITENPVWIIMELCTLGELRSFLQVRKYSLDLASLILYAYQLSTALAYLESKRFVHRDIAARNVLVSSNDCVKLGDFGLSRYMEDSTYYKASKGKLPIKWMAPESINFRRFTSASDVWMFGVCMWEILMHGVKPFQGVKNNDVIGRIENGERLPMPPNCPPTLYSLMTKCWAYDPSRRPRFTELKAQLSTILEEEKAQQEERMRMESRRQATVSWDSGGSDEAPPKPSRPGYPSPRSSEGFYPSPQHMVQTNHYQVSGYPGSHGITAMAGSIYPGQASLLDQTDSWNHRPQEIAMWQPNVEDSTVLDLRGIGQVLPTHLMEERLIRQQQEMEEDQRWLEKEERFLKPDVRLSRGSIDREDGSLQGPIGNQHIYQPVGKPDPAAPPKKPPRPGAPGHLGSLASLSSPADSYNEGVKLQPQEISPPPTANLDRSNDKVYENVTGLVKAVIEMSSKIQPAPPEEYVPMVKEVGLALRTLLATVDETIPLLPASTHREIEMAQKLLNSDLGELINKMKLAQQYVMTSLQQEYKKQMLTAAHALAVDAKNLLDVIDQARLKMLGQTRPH
Assay [4] concerns Fibrinogen (Alexa647-labelled). Briefly: Alexa647-fibrinogen binding to printed small molecules – biochemical, small-molecule microarray, 635/667 nm fluorescence, artefact control for SMM control-protein annotation, profiling panel (AID 1131).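 Further: z-score merges 667 nm fluorescence with per-spot signal-to-noise over triplicate slides.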 To be noted: fibrinogen-A647 binding fluorescence, higher = more signal.
Assay [5] has as its target Follistatin (Homo sapiens) (UniProt P19883). The assay can be described thus: FST protein binding to printed compounds – biochemical, small-molecule microarray, 635/667 nm fluorescence, primary screen (AID 1132). To be noted: 635 nm fluorescence, higher = more signal.
Assay [6] addresses Fibroblast growth factor 2 (Homo sapiens) (UniProt P09038). The assay can be described thus: basic fibroblast growth factor binding to printed compounds – biochemical, small-molecule microarray, 635/667 nm fluorescence, primary screen (AID 1133). To be noted: FGF2, fluorescence 635/667, higher = more signal.
The nature of assay [7]: JC-1 mitochondrial potential readout, lung cancer cells – cell-based, A549, JC-1 fluorescence, basal, 24 h, 100 nL, profiling panel (AID 1138).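 Further: A549 lung adenocarcinoma cells under basal conditions with no added stimulus; test concentration not given here.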 To be noted: higher = more signal.
For another assay, the system named is Lefty1. Briefly: Lefty1 protein binding to printed compounds – biochemical, small-molecule microarray, 635/667 nm fluorescence, primary screen (AID 1139). Particulars: fluorescence 635/667, higher = more signal.
In assay [8] the test system is wheat germ agglutinin (Triticum aestivum), Alexa647-labelled. Briefly: Alexa647-WGA lectin binding to printed small molecules – biochemical, small-molecule microarray, 635/667 nm fluorescence, artefact control for SMM control-protein annotation, profiling panel (AID 1140).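 Further: score merges 667 nm feature emission with signal to noise over triplicate slides.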 To be noted: WGA-A647 binding, 635 nm fluorescence, higher = more signal.
Assay [9] addresses Luciferin 4-monooxygenase (Photinus pyralis) (UniProt P08659). Briefly: inhibition of purified Photinus pyralis luciferase – biochemical, luminescence, purified enzyme, 2006 set, primary screen (AID 1141).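 Further: cell-free assay with purified firefly luciferase at 100 ng per well in PBS; test concentration not given here.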 To be noted: purified firefly luciferase, SteadyGlo luminescence, 30 min; higher = more signal, called active from +8 up or from −8 down.
Assay [10] relates to Wnt5a (protein binding on small-molecule microarray). The assay can be described thus: small molecules binding Wnt5a protein – biophysical, small-molecule microarray, 635/667 nm fluorescence, primary screen (AID 1142).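 Further: fluorescence read at 667 nm with signal to noise per printed feature.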 Particulars: 635 nm fluorescence, higher = more signal.
Assay [11] in a line: ATP-based viability of Huh7 replicon cells – cell-based, CellTiter-Glo luminescence, basal, 48 h, cytotoxicity control for HCV replication inhibitor project, primary screen (AID 1143).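 Further: Huh7 hepatoma cells carrying a hepatitis C replication reporter with no stimulus; test concentration not given here.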 Particulars: higher = more signal, called active from +8 up or from −8 down.
A short description of assay [12]: Pseudomonas biofilm growth suppression – PAO1 strain, BacTiter-Glo luminescence, LB-PBS, primary screen (AID 1144). To be noted: P. aeruginosa PAO1 biofilm, 12 h, higher = more signal.
Assay [13] can be described thus: basal CRE-LacZ reporter activity in PC12 – cell-based, unstimulated, primary screen (AID 1145). Particulars: no forskolin, luminescence, 4.5 h, higher = more signal, called active from +8 up or from −8 down.
Assay [14] in a line: forskolin-driven CRE-LacZ activity in PC12 – cell-based, CRE-LacZ reporter, forskolin-stimulated, primary screen (AID 1146).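 Further: PC12 cells with 6xCRE LacZ reporter stimulated by forskolin 10 µM; beta-galactosidase reporter signal reflecting CREB driven transcription.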 Particulars: luminescence, 4.5 h, higher = more signal, called active from +8 up or from −8 down.
Assay [15] concerns the target Streptavidin (Streptomyces avidinii) (UniProt P22629). The assay can be described thus: compounds binding control protein streptavidin – biophysical, small-molecule microarray, 635/667 nm fluorescence, artefact control for SMM compound annotation, primary screen (AID 1147).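 Further: signal reflects streptavidin binding to arrayed compounds as a control protein.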 To be noted: higher = more signal.
Assay [16] can be described thus: probe aInhba binding on compound microarray – biochemical, small-molecule microarray, 635/667 nm fluorescence, primary screen (AID 1148).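 Further: score merges 667nm spot fluorescence with signal-to-noise for antibody binding to printed compounds.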 To be noted: higher = more signal.
Assay [17] addresses Torsin-1A (Homo sapiens) (UniProt O14656). The assay can be described thus: TOR1A wild-type binding on microarray – cell lysate, small-molecule microarray, lysate, 635/667 nm, primary screen (AID 1149). To be noted: COS7 hTOR1A-WT lysate, 635 nm fluorescence, higher = more signal.
Assay [18] has the same target. Briefly: torsin A mutant lysate binding on microarrays – cell lysate, small-molecule microarray, COS7 lysate, 635/667 nm fluorescence, primary screen (AID 1150).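 Further: score pools 667 nm emission and signal to noise measuring lysate protein binding.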 Particulars: COS7 hTOR1A mutant lysate, 635 nm fluorescence, higher = more signal.
The test system of assay [19] is Sonic hedgehog protein (Shh). Briefly: Sonic hedgehog microarray binding compounds – biochemical, small-molecule microarray, 635/667 nm fluorescence, primary screen (AID 1151).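 Further: Shh protein binding to compounds spotted on small-molecule microarray slides; score combines spot fluorescence intensity with signal-to-noise across triplicate slides.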 To be noted: 635 nm fluorescence, higher = more signal.

Chain of Follistatin (Homo sapiens) (P19883 whole entry, looked up): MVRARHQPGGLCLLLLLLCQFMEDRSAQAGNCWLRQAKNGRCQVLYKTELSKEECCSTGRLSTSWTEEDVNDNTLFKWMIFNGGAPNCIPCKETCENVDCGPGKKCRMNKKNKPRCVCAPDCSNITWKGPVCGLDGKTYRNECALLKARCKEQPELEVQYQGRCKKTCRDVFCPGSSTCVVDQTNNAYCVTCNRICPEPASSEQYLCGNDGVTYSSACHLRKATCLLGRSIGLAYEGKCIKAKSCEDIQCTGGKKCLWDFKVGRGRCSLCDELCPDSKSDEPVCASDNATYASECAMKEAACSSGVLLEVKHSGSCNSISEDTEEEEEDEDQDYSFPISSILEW
Chain of Fibroblast growth factor 2 (Homo sapiens) (P09038 whole entry, looked up): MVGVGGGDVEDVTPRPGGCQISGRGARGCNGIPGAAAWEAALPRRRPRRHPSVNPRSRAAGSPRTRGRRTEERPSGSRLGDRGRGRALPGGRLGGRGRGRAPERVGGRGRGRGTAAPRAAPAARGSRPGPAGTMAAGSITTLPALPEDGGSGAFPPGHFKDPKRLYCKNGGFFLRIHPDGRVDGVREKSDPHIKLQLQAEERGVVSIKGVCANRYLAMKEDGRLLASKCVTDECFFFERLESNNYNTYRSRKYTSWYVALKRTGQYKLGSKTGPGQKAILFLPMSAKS
Chain of Streptavidin (Streptomyces avidinii) (P22629 whole entry, looked up): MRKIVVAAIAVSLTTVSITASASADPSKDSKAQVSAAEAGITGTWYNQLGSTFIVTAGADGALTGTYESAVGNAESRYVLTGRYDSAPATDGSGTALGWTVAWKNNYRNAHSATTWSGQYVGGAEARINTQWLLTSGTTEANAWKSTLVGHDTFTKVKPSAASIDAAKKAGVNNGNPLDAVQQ
Chain of Luciferin 4-monooxygenase (Photinus pyralis) (P08659 whole entry, looked up): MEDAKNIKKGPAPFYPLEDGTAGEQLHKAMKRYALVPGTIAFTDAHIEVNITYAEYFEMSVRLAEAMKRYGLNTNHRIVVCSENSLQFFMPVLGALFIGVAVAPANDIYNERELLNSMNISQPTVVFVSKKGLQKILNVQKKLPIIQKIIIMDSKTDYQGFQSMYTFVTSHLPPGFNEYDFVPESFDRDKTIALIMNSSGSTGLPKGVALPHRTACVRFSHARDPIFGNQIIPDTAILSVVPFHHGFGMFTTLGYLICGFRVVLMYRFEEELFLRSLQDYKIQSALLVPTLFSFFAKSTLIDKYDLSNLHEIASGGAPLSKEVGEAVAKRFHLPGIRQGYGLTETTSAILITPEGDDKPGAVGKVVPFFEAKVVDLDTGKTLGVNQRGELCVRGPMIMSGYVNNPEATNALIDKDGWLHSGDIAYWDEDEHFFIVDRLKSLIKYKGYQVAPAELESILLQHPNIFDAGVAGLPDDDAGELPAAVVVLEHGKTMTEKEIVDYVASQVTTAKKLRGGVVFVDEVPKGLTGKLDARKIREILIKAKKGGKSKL
Chain of Torsin-1A (Homo sapiens) (O14656 whole entry, looked up): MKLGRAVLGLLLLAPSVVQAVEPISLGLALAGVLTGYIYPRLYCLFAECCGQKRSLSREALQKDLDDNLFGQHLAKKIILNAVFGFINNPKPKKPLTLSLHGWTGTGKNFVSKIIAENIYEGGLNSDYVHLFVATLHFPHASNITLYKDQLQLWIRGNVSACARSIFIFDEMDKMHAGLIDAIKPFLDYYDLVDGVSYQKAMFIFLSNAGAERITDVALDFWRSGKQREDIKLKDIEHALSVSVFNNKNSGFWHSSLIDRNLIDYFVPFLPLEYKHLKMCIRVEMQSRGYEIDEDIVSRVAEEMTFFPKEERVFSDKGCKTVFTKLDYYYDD

Consider `CCOC(=O)NN=C1C[C@@H](O)[C@@H](O)[C@@H]2[C@@H]3C(=O)N(Cc4ccc5c(c4)OCO5)C(=O)[C@@H]3CC[C@@H]12`, for which the composite z-score is 0.0648 in assay [1]; 0.449 in assay [2]; -0.0156 in assay [3]; 0.669 in assay [4]; 0.0164 in assay [5]; 0.197 in [6]. Further, the composite z-score in the assay with Lefty1 was 0.225; in [8] it was 0.626; in assay [10], -0.0968; in [15], 0.79; in assay [16], -0.179; in the assay with Torsin-1A (Homo sapiens) [17], 0.39. The figures for the composite z-score (with Torsin-1A (Homo sapiens) [18]; in [19]) were 0.0143 and 0.191, respectively. Further, the z-score in assay [7] was 1.06; in [9], 0.556 (inactive); in assay [11], -0.299 (inactive); in [12], 1.43 (inactive); in assay [13], -0.293 (inactive); in assay [14], -0.341 (inactive).
As for `C=CCN(CCCCC)C(=O)C1N(c2c(Cl)cccc2CO)C(=O)C2C(C(=O)O)C3C=CC21O3` (stereo not given), the composite z-score in assay [1] was -1.91 and -0.805; in assay [2], -0.751 and -1.1; in assay [3], -0.845 and -0.37; in assay [4], -1.41 and -1.31; in [5] it was -2.55 and -0.968; in assay [6] it was -2.42 and -2.09. Further, the composite z-score is -1.6 and -1.98 in the assay on Lefty1; -2.05 and -1.28 in assay [8]; -0.65 and -1.3 in assay [10]; -1.41 in assay [15]; -0.258 and -0.152 in [16]; -1.44 and -3.52 with Torsin-1A (Homo sapiens) [17]. Besides, the composite z-score is -1.09 and -2.63 in the assay with Torsin-1A (Homo sapiens) [18]; -0.333 and -1.79 in assay [19]. Further, the z-score was -1.02 and -0.472 in assay [7]; 0.975 (inactive) and 0.308 (inactive) in [9]; 0.0928 (inactive) and -0.313 (inactive) in [11]; -0.568 (inactive) and -0.00991 (inactive) in assay [12]; 0.467 (inactive) and 0.199 (inactive) in assay [13]; 0.209 (inactive) and -0.0386 (inactive) in assay [14].
With `C=CC[C@@H](O)c1ccc(OCCO)cc1`, the composite z-score is 0.7 and -0.687 in assay [1]; 0.301 and -0.59 in [2]; -0.595 and -0.79 in [3]; -1.34 and -0.494 in assay [4]; 0.716 and -0.517 in [5]; -0.418 and -1.58 in assay [6]. In addition, the composite z-score is -0.146 and -0.805 in the assay with Lefty1; -0.455 and 0.763 in assay [8]; -0.0578 and -0.579 in [10]; -1.47 and -0.878 in assay [15]; -0.259 and -0.153 in assay [16]; 0.588 and -3.38 in the assay with Torsin-1A (Homo sapiens) [17]. For the same molecule, the composite z-score with Torsin-1A (Homo sapiens) [18] was 0.479 and -2.42; in assay [19], 0.0925 and -0.262. Besides, the z-score was 0.856 and 0.491 in assay [7]; -6.43 (inactive) and -6.38 (inactive) in [9]; -0.924 (inactive) and -0.105 (inactive) in assay [11]; 0.517 (inactive) and -0.242 (inactive) in [12]; -0.431 (inactive) and 0.772 (inactive) in assay [13]; -0.613 (inactive) and -0.949 (inactive) in [14].
Consider `C=C[C@@H](OC)[C@H](O)c1ccc(O)c(F)c1`, for which the composite z-score in [1] was -0.709 and -0.462; in assay [2], -0.912 and -1.26; in assay [3] it was -0.746 and -0.838; in assay [4] it was -1.11 and -0.58; in assay [5] it was -1.18 and -0.404; in [6], -1.39 and 0.0341. The composite z-score was -1.7 and -0.947 with Lefty1; -0.303 and -0.223 in assay [8]; -0.843 and -0.24 in [10]; -1.35 and -1.17 in [15]; -0.314 and -0.154 in assay [16]; -1.65 and -0.846 with Torsin-1A (Homo sapiens) [17]. The composite z-score with Torsin-1A (Homo sapiens) [18] is -2.28 and -0.978; in assay [19], -0.644 and 0.0436. Besides, the z-score in [7] is -0.329 and 0.662; in assay [9] it was -0.981 (inactive) and -1.3 (inactive); in assay [11] it was 0.558 (inactive) and -0.495 (inactive); in assay [12], -0.776 (inactive) and 0.181 (inactive); in assay [13] it was 0.572 (inactive) and 0.427 (inactive); in assay [14], -0.881 (inactive) and -0.122 (inactive).
